In PubChem BioAssay AID925 (National Center for Advancing Translational Sciences (NCATS), 2007) one finds activation data, which are given here for 73 compounds.

Values joined by “and” are separate entries in the source; they are usually repeats but may differ in a detail not shown here. Identical values can stand only once. About 40 (0.06%) of roughly 65,000 compounds were called active. Where a call stands in place of a potency, no number is given. Calls follow the shape of the dose curve; as a rule, active = well fitted activation curve with a large enough effect; inconclusive = small, poorly fitted or top-dose-only effect; inactive = flat fitted curve, though single readings scatter. The full list was thinned out, with actives kept by preference.

The nature of the assay: qHTS Assay for Modulators of Hemoglobin Beta Chain Splicing. The settings on record: HBB splicing reporter cell assay, EGFP reporter with mutant IVS2-654 intron; Potency: activation; series mostly up to 46.1 µM. An excerpt: NIH Chemical Genomics Center [NCGC]
NIH Molecular Libraries Screening Centers Network [MLSCN]
PI Name: Dr. Ryszard Kole
Modulation of Alternative Splicing as Therapy
Abnormal splicing is associated with a number of diseases, including cancer and genetic diseases such as cystic fibrosis, muscular dystrophy and beta-thalassemia. Alteration of disease associated splicing patterns provides a promising target for treatment. […] Mutations in the second intron of the beta-globin gene at positions are clinically relevant and cause mis-splicing which results in an out of frame gene product.
EGFP-654 and 705 HeLa Cells as screen system.
HeLa cell lines were stably transfected with a construct in which the EGFP (enhanced green fluorescent protein) cDNA was interrupted by the second intron of the beta-globin gene (IVS2-654). The ISV2 intron contains mutations which cause mis-splicing of EGFP and premature termination of EGFP which results in a nonfluorescent protein product. […] Expression of the transgene was driven by the CMV promoter. We concluded that a low molecular weight compound, which restored correct splicing of intron 2 would also generate functional EGFP protein, resulting in a fluorescent signal. Thus, the HeLa cells that express the EGFP-654 construct can be used for high throughput screening of a chemical library.
NCGC Assay Protocol Summary:
High Throughput Screening. Freshly thawed HeLa EGFP-654 cells were seeded in 5 ul of optimem media (Invitrogen) containing 2 % fetal calf serum (Hyclone) and 1x penicillin/streptomycin (Invitrogen) at a concentration of 500 cells per well in 1536-well plates. Cells were incubated overnight at 37C in 5% CO2. The next day, cells were treated with DMSO, 500 nM antisense ISV2 654 PNA control oligo, or library compound and allowed to grow at 37C in 5% CO2 for 2 days. The PNA oligo blocked the mutation site in the intron and allowed proper (wild type) splicing to occur, resulting in full length EGFP expression and also allowed for optimization of the assay parameters. Plates were read in the Acumen Explorer (TTP Labtech) using 488 nm laser excitation and 500-520 nm emission PMT filter in a 1 x […] capture mode. Fluorescnet Fluorescent objects ranging in size from […] were measured and the total peak GFP intensity for each well was used for data analysis.
Keywords: Thalassemia, beta-thalassemia, beta-globin, EGFP, ISV2 654, ISV2 705, SSO, PNA, antisense, splicing, MLSMR, MLSCN, NIH Roadmap, qHTS, NCGC
(Quantitative high-throughput screening tests each substance at several concentrations.)
Regarding `COc1ccc(C(=O)N/N=C2/C(=O)c3c(C)cc(C)cc3CC2(C)C)cc1`, the activation was 3.55% [at 9.22 µM, normalised to 500 nM splice-correcting PNA] (inactive). Under `COC(=O)C1(C)C=CC2(CCCCC2)N1C(C)=O` (stereo not drawn) stands “inactive”; under `CC(C)(C)NCC[C@@H](O)c1cc(C(F)(F)F)nc2c(C(F)(F)F)cccc12`, 0.766% [at 9.22 µM, normalised to 500 nM splice-correcting PNA] (inactive). Under `C[C@H](CCC(=O)O)[C@H]1CC[C@@H]2[C@H]3CC[C@H]4C[C@H](O)CC[C@@]4(C)[C@@H]3CC[C@@]21C` stands 1.15% [at 9.22 µM, normalised to 500 nM splice-correcting PNA] (inactive).

With `CC/C=C/C/C=C/C/C=C/CCCCCCCC(=O)OCC`, the activation result is “inactive”. Then `CC(C)NC(=O)N1CCCC2(CCN(C(=O)c3cccn3C)CC2)C1`, with “inactive”; and `Cc1cc(C)cc(N)c1`, with “inactive”; and `COc1ncc2nc(-c3ccc(Cl)cc3)c(=O)n(-c3ccccc3)c2n1`, with “inactive”. Then `CN1C(=O)C[C@H](c2ccccc2)C1=O`, with “inactive”; and `CC1=C(C(=O)OCc2ccccc2)C(c2ccc(C(F)(F)F)cc2)NC(=O)N1CCCCCC(=O)O` (stereo not drawn), with “inactive”; and `c1ccc(CNc2ncncc2-c2cccnc2)cc1`, with “inactive”.

Turning to `CO[C@H]1COC(=O)C/C=C\[C@H](C)COC(=O)[C@@H](OCc2ccccc2)/C=C\[C@@H]1C`, the activation was 1.62% [at 9.22 µM, normalised to 500 nM splice-correcting PNA] (inactive). `Cn1c(=O)n2n(c1=O)[C@H]1[C@H](O)[C@H]3O[C@H]3C(=O)[C@H]1CC2`: the activation was 0.301% [at 9.22 µM, normalised to 500 nM splice-correcting PNA] (inactive). Under `Cc1cccc(C(=O)O)c1[N+](=O)[O-]` stands “inactive”; under `C[C@]12C=CC(=O)C=C1CC[C@@H]1[C@@H]2C(=O)C[C@@]2(C)[C@H]1CC[C@]2(O)C(=O)CO`, “inactive”; under `CCOC(=O)[C@]1(C(/C=C/c2ccco2)NC(=O)OC)CCCC1=O` (stereo partly drawn), 0.739% [at 9.22 µM, normalised to 500 nM splice-correcting PNA] (inactive). For the compound `COC(=O)[C@@]1(Cc2ccc(F)cc2)[C@H]2c3cc(C(=O)N4CCCC4)n(C[C@H](O)CO)c3C[C@H]2CN1C(=O)c1ccccc1`, the activation entry is “inactive”.

Regarding `COC(=O)NC(c1ccccc1)[C@]1(C(C)=O)CCCC1=O` (stereo partly drawn), the activation is 0.441% [at 9.22 µM, normalised to 500 nM splice-correcting PNA] (inactive). Then `Cc1cc(C(=O)O)ccc1[N+](=O)[O-]`, with “inactive”. Under `c1ccc(CSCCc2ccncc2)cc1` stands 2.45% [at 9.22 µM, normalised to 500 nM splice-correcting PNA] (inactive). Then `O=C(c1csnn1)N1CCC2(CC1)CN(c1ncccn1)C2`, with “inactive”; and `CN(C)C(=O)c1ccc(-c2cncnc2Nc2ccccc2)cc1`, with “inactive”.

Turning to `COc1ccc2[nH]cc(CCNc3cc(-c4ccccc4CN(C)C)ncn3)c2c1`, the activation result was “inactive”. Under `O=S(=O)(O)c1ccc(O)c2ncccc12.O=S(=O)(O)c1ccc(O)c2ncccc12.[Zn]` stands 0.245% [at 9.22 µM, normalised to 500 nM splice-correcting PNA] (inactive); under `CN1CCN(c2ncncc2-c2ccc(C(=O)N(C)C)cc2)CC1`, “inactive”. Under `ClC(Cl)(Cl)C(N1CCN(c2ccccc2)CC1)N1CCN(c2ccccc2)CC1` stands 3.1% [at 9.22 µM, normalised to 500 nM splice-correcting PNA] (inactive); under `C=CC(=C)CCC=C(C)C`, “inactive”. Under `CC(=O)N1CCC2(CC1)CCN(c1ccncc1)CC2` stands “inactive”; under `C/C=C1\C(=O)C[C@@H]2[C@@H]3CCC4=CC(=O)CC[C@@]4(C)[C@H]3CC[C@@]12C`, “inactive”.

Regarding `O=C(c1ccco1)N1CCC[C@@]2(CCN(c3ccccc3)C2)C1`, the activation entry was “inactive”. Under `O=C(Cl)c1ccccc1[N+](=O)[O-]` stands “inactive”; under `COC(=O)[C@@H]1CC[C@H](C)[C@@H](c2ccc(C)cc2)N1C(=O)c1ccc(/C=N\OC[C@@H](O)COCc2ccco2)cc1`, -0.0134% [at 9.22 µM, normalised to 500 nM splice-correcting PNA] (inactive).

Turning to `COC(=O)N1CCC2(CCCN(Cc3ccccc3OC)C2)CC1`, the activation entry is “inactive”.

Consider `N#Cc1cccc(-c2nc3cnc(N4CCNCC4)nc3n(C3CC3)c2=O)c1`, for which the activation result was “inactive”. Then `O=C(O)c1nccnc1C(=O)Nc1ccc(Br)cn1`, with “inactive”; and `CO[C@@H]1COC(=O)[C@H](Cc2ccccc2)NC(=O)C/C=C\[C@@H](C)[C@H](OC)COC(=O)[C@@H](C)NC(=O)C/C=C\[C@H]1C`, with 1.42% [at 9.22 µM, normalised to 500 nM splice-correcting PNA] (inactive) and 0.127% [at 9.22 µM, normalised to 500 nM splice-correcting PNA] (inactive); and `O=C(O)CC(C(=O)O)C(CC(=O)O)C(=O)O` (stereo not drawn), with “inactive”. Under `CCCCC/C=C/C=C/C=O` stands “inactive”. Then `Cc1[nH]c(N)nc(=S)c1CCCNc1ccccc1`, with 0.0064% [at 9.22 µM, normalised to 500 nM splice-correcting PNA] (inactive); and `Cc1cc2nc3c(=O)[nH]c(=O)nc-3n(C[C@H](O)[C@H](O)[C@H](O)CO)c2cc1C`, with “inactive”. For `CN(C)c1cc2c(Nc3ccc4c(cnn4Cc4ccccc4)c3)ncnc2cn1`, the activation entry was “inactive”. `CC(=O)/C(C)=N\O`: the activation result was “inactive”. Under `Cc1cccc(C(=O)O)c1` stands “inactive”; under `COC(=O)CCCCCN1C(=O)NC(c2ccc(-c3ccccc3)cc2)C(C(=O)OCc2ccccc2)=C1C` (stereo not drawn), “inactive”. Under `C[C@]1(O)CC[C@H]2[C@H]3CC=C4N5CCN=C5CC[C@@]4(C)[C@H]3CC[C@@]21C` stands -0.0515% [at 9.22 µM, normalised to 500 nM splice-correcting PNA] (inactive). `CNC(=O)C1(C)C=CC2(CCCCC2)N1C(C)=O` (stereo not drawn): the activation entry was “inactive”. Turning to `O=C(O)CCCCC(=O)O`, the activation result was “inactive”. Then `COC(=O)[C@@]1(Cc2ccc(OC)cc2)[C@H]2c3cc(C(=O)N4CCCC4)n(Cc4ccc(C(F)(F)F)nc4)c3C[C@H]2CN1C(=O)c1ccccc1`, with “inactive”; and `COc1ccccc1CNc1nc(-c2c(C)noc2C)nc2ccccc12`, with “inactive”; and `O=C(c1ccco1)N1CCC2(CC1)CCN(c1ncccn1)CC2`, with “inactive”. In the case of `Cc1cc(Cl)ccc1OCC(=O)Oc1c(Cl)c(Cl)c(Cl)c(Cl)c1Cl`, the activation is 0.153% [at 9.22 µM, normalised to 500 nM splice-correcting PNA] (inactive). As to `C[C@H]1O[C@@H](CC(=O)O)Cc2c1c(O)c1c(O)cc(-c3cc(=O)c4c(=O)c5c(c(=O)c=4c3=O)C[C@H](CC(=O)O)O[C@@H]5C)c(O)c1c2O`, the activation is 4.76% [at 9.22 µM, normalised to 500 nM splice-correcting PNA] (inactive). For `COCCNc1ncnc2ccc(-c3cccnc3)cc12`, the activation result is “inactive”. Then `CCCCC(CC)CN` (stereo not drawn), with “inactive”; and `COCCn1c(=O)c(-c2cccs2)nc2cnc(N3CCN(C)CC3)nc21`, with “inactive”. Then `O=C(Cl)c1ccc([N+](=O)[O-])cc1`, with “inactive”; and `Oc1ccc(O)c2c(O)cccc12`, with “inactive”; and `CS(=O)(=O)N1CCC[C@@]2(CCN(c3ccncc3)C2)C1`, with “inactive”.

Turning to `COc1ccc2[nH]cc(CCNc3ncnc4ccc(-c5ccc(C(=O)N(C)C)cc5)cc34)c2c1`, the activation result was “inactive”. Under `CC(=O)Oc1ccccc1C(=O)Nc1ncc([N+](=O)[O-])s1` stands “inactive”; under `COc1cc([C@H]2c3cc4c(cc3[C@@H](O[C@@H]3O[C@H]5CO[C@@H](C)O[C@]5(O)C[C@H]3O)[C@@H]3COC(=O)[C@H]23)OCO4)cc(OC)c1O`, “inactive”. Under `Cc1c(O)c(Br)c(C)c(O)c1Br` (tested in a mixture with another compound) stands 3.36% [at 9.22 µM, normalised to 500 nM splice-correcting PNA] (inactive); under `CCNC(=S)NCC`, “inactive”.

On to `COc1cccc(Cn2c(=O)cnc3cncnc32)c1`, for which the activation entry is “inactive”. Then `Cc1nc2cnc(N3CCNCC3)nc2n(Cc2ccc(F)cc2)c1=O`, with “inactive”; and `COC(=O)[C@@]1(C)C=C[C@@H](Cc2ccccc2)N1C(C)=O`, with “inactive”.

For the compound `CC[C@H](c1ccccc1)c1cc(C(C)(C)C)cc(C(C)(C)C)c1O`, the activation is -0.113% [at 9.22 µM, normalised to 500 nM splice-correcting PNA] (inactive). Under `CC(=O)OCC1OC(C#Cc2ccccc2Cl)C=CC1OC(C)=O` (stereo not drawn) stands 2.13% [at 9.22 µM, normalised to 500 nM splice-correcting PNA] (inactive); under `COC(=O)[C@@]1(Cc2ccc(OC)cc2)[C@H]2c3cc(C(=O)N4CCCC4)n(Cc4ccc(OC(F)(F)F)cc4)c3C[C@H]2CN1C(=O)c1ccccc1`, “inactive”; under `O=c1cc(-c2ccccc2)[nH]c2nc(Cl)ccc12`, “inactive”.

Consider `Cc1cccc(Br)c1`, for which the activation entry was “inactive”.

As to `Cc1noc(C)c1-c1nc(Nc2ccccc2)c2ccccc2n1`, the activation result was “inactive”. Then `CC[C@@H]1Cc2cc(O)ccc2C2=C1c1ccc(O)cc1C[C@H]2CC`, with “inactive”.
